Source: the supplement of paper PMC7366291
Counter-ions that a name gives are not always drawn. ± gives the standard deviation of the averaged measurements.

What follows are compounds tested on Danio rerio Tg(wt1b:EGFP) embryo, pronephros (assay: fraction of imaged embryos annotated as normal kidney; higher = less nephrotoxic; extreme values may be limits of the assay). Conditions: 25 µM; exposure: 24-48 hpf.
Procedure, shortened: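 From 24 to 48 hpf at 28.5°C, dechorionated Tg(wt1b:EGFP) zebrafish embryos in 12-well plates were kept in 5 mM HEPES-buffered E3 with 0.003% PTU, 0.5% DMSO and 25 μM compound. Pronephroi were imaged by widefield fluorescence at 470 nm and judged by eye from maximum projections. Reported is the proportion of embryos per treatment in the normal-kidney category.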

| Structure (SMILES) | fraction of imaged embryos annotated as normal kidney |
| --- | --- |
| Cc1cccc(C)c1NC(=O)CN1CCN(CCCC(c2ccc(F)cc2)c2ccc(F)cc2)CC1 [Lidoflazine] | 0.167 |
| CC1(C)S[C@@H]2[C@H](NC(=O)[C@H](NC(=O)N3CCNC3=O)c3ccccc3)C(=O)N2[C@H]1C(=O)O [Azlocillin sodium salt] | 0.5 |
| CCOC(=O)[C@H](CCc1ccccc1)N[C@@H](C)C(=O)N1Cc2ccccc2C[C@H]1C(=O)O [Quinapril hydrochloride] | 1 |
| CCCCC(CC)CN1CN(CC(CC)CCCC)CC(C)(N)C1 (configuration not stated) [Hexetidine] | 0.75 |
| CC(C)N1CCN(c2ccc(OCC3COC(Cn4cncn4)(c4ccc(Cl)cc4Cl)O3)cc2)CC1 (configuration not stated) [Terconazole] | 1 |
| CN(C/C=C/c1ccccc1)Cc1cccc2ccccc12 [Naftifine hydrochloride] | 0.9 |
| c1ccc(CC2=NCCN2)cc1 [Tolazoline hydrochloride] | 0.667 |

Each compound was assayed on Danio rerio Tg(wt1b:EGFP) embryo, pronephros (assay: pronephric angle neck segment to proximal convoluted tubule (mean of left and right), fold change vs DMSO control; higher = larger pronephric angle). Conditions: 25 µM; exposure: 24-48 hpf.
Procedure, shortened: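 Features are reported as fold changes against the mean of same-day DMSO-treated embryos. Before that, values more than 2 SD away from the feature mean were excluded. The embryos, dechorionated Tg(wt1b:EGFP) zebrafish, had been exposed from 24 to 48 hpf at 28.5°C to 25 μM compound in 0.5% DMSO in HEPES-buffered E3 with 0.003% PTU, and distances and angles came from 16 manually set points on maximum projections of dorsal pronephros images in Fiji.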

| Structure (SMILES) | pronephric angle neck segment |
| --- | --- |
| CCN(CC)C(=O)/C(C#N)=C/c1cc(O)c(O)c([N+](=O)[O-])c1 [Entacapone] | 1.28 ± 0.14 |
| COC(=O)[C@@H]1[C@H]2C[C@H]3c4[nH]c5ccccc5c4CCN3C[C@@H]2CC[C@@H]1O [Yohimbine hydrochloride] | 0.985 ± 0.082 |
| CC(=O)SCC(Cc1ccccc1)C(=O)NCC(=O)OCc1ccccc1 (configuration not stated) [Racecadotril] | 1.365 ± 0.013 |
| O=C(NC(Cc1cc(=O)[nH]c2ccccc12)C(=O)O)c1ccc(Cl)cc1 (configuration not stated) [Rebamipide] | 0.972 ± 0.034 |
| CN1CCN(c2c(F)cc3c(=O)c(C(=O)O)cn(CCF)c3c2F)CC1 [Fleroxacin] | 1.049 ± 0.0028 |
| C[C@H]1[C@H](NC(=O)/C(=N\OC(C)(C)C(=O)O)c2csc(N)n2)C(=O)N1S(=O)(=O)O [Aztreonam] | 0.9634 ± 0.0095 |
| CCCCN(CCCC)CCCOC(=O)c1ccc(N)cc1 [Butacaine] | 0.9912 ± 0.0092 |
| COc1ccc(CN2CCN(C(c3ccc(F)cc3)c3ccc(F)cc3)CC2)c(OC)c1OC [Lomerizine hydrochloride] | 0.99 ± 0.019 |
| Cc1ccsc1/C=C/C1=NCCCN1C [Morantel tartrate] | 1.01 ± 0.019 |
| CN(C)C(=N)NC(=N)N [Metformin hydrochloride] | 1.08 ± 0.042 |
| COc1ccc2[nH]c([S+]([O-])Cc3ncc(C)c(OC)c3C)nc2c1 (configuration not stated) [Omeprazole] | 1.1759 ± 0.00043 |
| CCN1CCN(C(=O)N[C@@H](C(=O)N[C@@H]2C(=O)N3[C@@H]2SC(C)(C)[C@@H]3C(=O)O)c2ccccc2)C(=O)C1=O [Piperacillin sodium salt] | 1.01 ± 0.046 |
| CC[C@H](C)C(=O)O[C@H]1CCC=C2C=C[C@H](C)[C@H](CC[C@@H]3C[C@@H](O)CC(=O)O3)[C@H]21 [Mevastatin] | 1.73 ± 0.056 |
| COc1ccc2c(c1)N(C[C@H](C)CN(C)C)c1ccccc1S2 [Methotrimeprazine maleat salt] | 1.02 ± 0.016 |
| CC(C)(C)C(=O)OCOC(=O)[C@@H]1N2C(=O)[C@@H](NC(=O)[C@H](N)c3ccccc3)[C@H]2SC1(C)C [Pivampicillin] | 0.9619 ± 0.0073 |
| CN(CCOc1ccc(CC2SC(=O)NC2=O)cc1)c1ccccn1 (configuration not stated) [Rosiglitazone Hydrochloride] | 0.9727 ± 0.0063 |
| CCN1CCCC1CNC(=O)c1cc(S(N)(=O)=O)ccc1OC (configuration not stated) [Sulpiride] | 0.983 ± 0.032 |
| CC(=O)Nc1ccc(O)cc1 [Acetaminophen] | 0.9829 ± 0.0034 |
| CC(CN(C)C)CN1c2ccccc2CCc2ccccc21 (configuration not stated) [Trimipramine maleate salt] | 0.972 ± 0.048 |
| Cc1cccn2c(=O)c(-c3nnn[nH]3)cnc12 [Pemirolast potassium] | 0.99 ± 0.042 |

| Structure (SMILES) | pronephric angle neck segment |
| --- | --- |
| Cc1c(NC(=O)c2cccnc2)c(=O)n(-c2ccccc2)n1C [Nifenazone] | 1 ± 0.023 |
| CC(C)(C)C(=O)OCOC(=O)[C@@H]1N2C(=O)[C@@H](/N=C/N3CCCCCC3)[C@H]2SC1(C)C [Pivmecillinam hydrochloride] | 1.04 ± 0.012 |
| COc1ccc(C2CNC(=O)C2)cc1OC1CCCC1 (configuration not stated) [Rolipram] | 1.08 ± 0.086 |
| COc1ccc(C(=O)NCc2ccc(OCCN(C)C)cc2)cc1OC [Itopride] | 1.06 ± 0.055 |
| O=C(NCC1CCCCN1)c1cc(OCC(F)(F)F)ccc1OCC(F)(F)F (configuration not stated) [Flecainide acetate] | 0.961 ± 0.023 |
| Nc1ccc(/N=N/c2ccccc2)c(N)n1 [Phenazopyridine hydrochloride] | 1.101 ± 0.01 |
| C1CCC(C(CC2CCCCN2)C2CCCCC2)CC1 (configuration not stated) [Perhexiline maleate] | 1.006 ± 0.00027 |
| CN[C@@H]1[C@H](O[C@H]2[C@H](O[C@H]3[C@H](O)[C@@H](O)[C@H](N=C(N)N)[C@@H](O)[C@@H]3N=C(N)N)O[C@@H](C)[C@]2(O)C=O)O[C@@H](CO)[C@H](O)[C@H]1O [Streptomycin sulfate] | 0.959 ± 0.043 |
| CC(C)(O/N=C(\C(=O)N[C@@H]1C(=O)N2C(C(=O)[O-])=C(C[n+]3ccccc3)CS[C@H]12)c1csc(N)n1)C(=O)O [Ceftazidime pentahydrate] | 0.961 ± 0.018 |
| Nc1ccc(S(N)(=O)=O)cc1 [Sulfanilamide] | 0.996 ± 0.0089 |
| Cc1ncc(C[n+]2csc(CCO)c2C)c(N)n1 [Thiamine hydrochloride] | 0.994 ± 0.025 |
| CN(C)[C@@H]1C(O)=C(C(N)=O)C(=O)[C@@]2(O)C(O)=C3C(=O)c4c(O)ccc(Cl)c4[C@@H](O)[C@H]3C[C@@H]12 [Demeclocycline hydrochloride] | 1.06 ± 0.013 |
| Cc1cnc(C(=O)NCCc2ccc(S(=O)(=O)NC(=O)NC3CCCCC3)cc2)cn1 [Glipizide] | 0.944 ± 0.021 |
| Cc1cccc(C)c1NC(=O)CN1CCN(CCCC(c2ccc(F)cc2)c2ccc(F)cc2)CC1 [Lidoflazine] | 0.988 ± 0.13 |
| CC1(C)S[C@@H]2[C@H](NC(=O)[C@H](NC(=O)N3CCNC3=O)c3ccccc3)C(=O)N2[C@H]1C(=O)O [Azlocillin sodium salt] | 0.928 ± 0.015 |
| CCOC(=O)[C@H](CCc1ccccc1)N[C@@H](C)C(=O)N1Cc2ccccc2C[C@H]1C(=O)O [Quinapril hydrochloride] | 0.99 ± 0.015 |
| CCCCC(CC)CN1CN(CC(CC)CCCC)CC(C)(N)C1 (configuration not stated) [Hexetidine] | 0.9331 ± 0.005 |
| CC(C)N1CCN(c2ccc(OCC3COC(Cn4cncn4)(c4ccc(Cl)cc4Cl)O3)cc2)CC1 (configuration not stated) [Terconazole] | 0.948 ± 0.017 |
| CN(C/C=C/c1ccccc1)Cc1cccc2ccccc12 [Naftifine hydrochloride] | 0.982 ± 0.078 |
| c1ccc(CC2=NCCN2)cc1 [Tolazoline hydrochloride] | 0.949 ± 0.013 |
